Experimental findings from PubChem BioAssay (NCATS) are described below.

Assay [1] concerns the target Lysosomal acid glucosylceramidase (Homo sapiens) (UniProt P04062). Briefly: Glucocerebrosidase-p2 (AID 348; in the data active means potency below about 10 µM; further: potency means the concentration at half of the fitted maximal effect). To be noted: purified GBA, blue fluorogenic substrate, 40 min. The gist of the method: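 Compounds titrated from 0.6 nM upwards against 0.2 nM enzyme in pH 5.9 citric acid/KH2PO4, taurocholate, tween-20; blue fluorogenic substrate 80 uM, 40 min room temperature, stopped and read Ex 365/Em 440 for AC50.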

A short description of assay [2]: AP1 Signaling Pathway (AID 357).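 Further: ME-180 reporter cells stimulated with EGF at its EC50 level; on the % scale 0 is the no-effect control and ±100 the full control effect.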 The settings on record: ME-180 AP-1-bla reporter, EGF-induced, beta-lactamase ratio, 5 h; at 7.69 µM (top of the series) unless noted. The gist of the method: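 First, ME-180 AP-1-bla cells were cultured overnight at 37 °C in low-serum Opti-MEM. Next, titrated compounds with EC50 EGF were incubated 5 hours. Finally, CCF4 was added for 2.5 hours and the 460/530 nm ratio recorded.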

Assay [3] addresses Cytochrome P450 1A2 (Homo sapiens) (UniProt P05177). Briefly: p450-cyp1a2 (AID 410; calls by dose curve; further: potency means the concentration at half of the fitted maximal effect). To be noted: recombinant CYP1A2, luciferin-ME demethylation, luminescence; series mostly up to 11.4 µM. The method in brief:
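Luminescent readout of luciferin formed from Luciferin-ME by human CYP1A2; data normalized against complete inhibition by 57 uM furafylline. Enzyme 20nM, substrate 100uM at Km, 100mM KPO4 buffer, 60 min reaction at room temperature.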

Assay [4] in a line: Stat Signaling Pathway (AID 446).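 Further: ME-180 cervical cancer cells given 40 pM IL-6 alongside compound; SIE-controlled beta-lactamase reporter measured as 460/530 nm FRET emission ratio; on the % scale 0 is the no-effect control and ±100 the full control effect.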 To be noted: ME-180 SIE beta-lactamase reporter, IL-6 stimulated, 5 h; at 7.69 µM (top of the series) unless noted. The method in brief: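 ME-180 cells carrying a SIE-driven beta-lactamase reporter are stimulated with 40 pM IL-6 for 5 h at 37C in the presence of compound. The 460/530 nm FRET substrate ratio is read after 2.5 h at RT. Data are normalised to 300 pM IL-6 and to 125 nM JAK inhibitor controls.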

Assay [5] has as its target Glucocorticoid receptor (Homo sapiens) (UniProt P04150). Briefly: GR-GFP Redistribution (AID 450;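 active means compounds whose dose series gives a full or clear partial fitted curve of increased nuclear translocation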; further: potency means the concentration at half of the fitted maximal effect). To be noted: U2OS GR-GFP nuclear translocation, laser cytometry, 2 h.
For assay [6] the target is unchanged. The experiment in a line: GR-EFC Redistribution (AID 451; calls by dose curve; further: potency means the concentration at half of the fitted maximal effect). The settings on record: CHO-K1 GR-EFC translocation, beta-gal luminescence, 2 h. The gist of the method:
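Translocation of GR-ED fusion to nuclear EA restores b-gal, read by luminescence after 1 h room-temperature detection. Engineered CHO-K1 biosensor cells, 1,000/well, exposed 2 h at 37 C to titrations up to 46 uM final.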

Assay [7] deals with Mitogen-activated protein kinase 10 (Mus musculus) (UniProt Q61831). The experiment in a line: JNK3 AlphaScreen Assay (AID 530).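 Further: kinase came from lysate of stimulated human HepG2 cells; signal reports phosphorylation of biotinylated GST-cJun 1-79 at Ser73 with 10 µM ATP; on the % scale 0 is the no-effect control and ±100 the full control effect.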 To be noted: JNK3 lysate, c-Jun phosphorylation; series mostly up to 11.4 µM. The method in brief:
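Compound titrations were preincubated 15 minutes at room temperature with substrate, antibody and pre-activated JNK3-containing HepG2 lysate. Reactions were started with 10 uM ATP and stopped with EDTA-containing bead buffer for AlphaScreen detection.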

For assay [8], the target named is 3',5'-cyclic-AMP phosphodiesterase 4B (Homo sapiens) (UniProt Q07343). Briefly: qHTS Assay for Inhibitors of PDE-IV (AID 607; active means well fitted activation curve with a large enough effect in the main read-out, with a control signal flat, not every such curve was filed as active; further: % of control where 0% means no effect). To be noted: HEK293 ACTOne CNG channel cells, membrane potential fluorescence; series mostly up to 22.9 µM. The method in brief: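 HEK293 ACTOne cells with CNG channel (1000/well), endogenous PDE4; membrane potential dye, compounds up to 22.9 uM final. Fluorescence Ex 535/Em 590; RO 20-1724 (100 uM final) as reference.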
Chain of 3',5'-cyclic-AMP phosphodiesterase 4B (Homo sapiens) (Q07343 whole entry, looked up): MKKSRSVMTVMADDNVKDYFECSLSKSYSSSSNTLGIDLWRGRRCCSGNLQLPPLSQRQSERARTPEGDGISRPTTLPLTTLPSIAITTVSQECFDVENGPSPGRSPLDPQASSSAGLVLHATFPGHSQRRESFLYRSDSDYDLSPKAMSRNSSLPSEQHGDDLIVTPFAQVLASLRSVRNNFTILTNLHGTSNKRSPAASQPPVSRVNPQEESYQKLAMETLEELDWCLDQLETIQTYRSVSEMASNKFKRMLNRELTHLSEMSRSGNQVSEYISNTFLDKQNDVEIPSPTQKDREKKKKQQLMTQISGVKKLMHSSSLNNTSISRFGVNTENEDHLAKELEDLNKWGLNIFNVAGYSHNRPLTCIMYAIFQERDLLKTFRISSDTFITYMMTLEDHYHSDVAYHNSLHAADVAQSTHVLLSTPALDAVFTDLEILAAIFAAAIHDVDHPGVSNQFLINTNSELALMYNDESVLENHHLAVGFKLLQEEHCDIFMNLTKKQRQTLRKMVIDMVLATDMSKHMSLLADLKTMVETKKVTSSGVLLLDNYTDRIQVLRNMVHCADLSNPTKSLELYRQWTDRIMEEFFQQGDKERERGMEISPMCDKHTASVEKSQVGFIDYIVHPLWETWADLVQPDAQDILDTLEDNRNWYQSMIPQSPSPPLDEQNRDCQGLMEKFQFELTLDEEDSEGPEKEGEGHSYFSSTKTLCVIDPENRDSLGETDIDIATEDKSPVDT
(In general: qHTS replaces the single test concentration by a dilution series.)

Assay [9] addresses Cytochrome P450 3A4 (Homo sapiens) (UniProt P08684). Briefly: qHTS Assay for Inhibitors and Substrates of Cytochrome P450 3A4 (AID 884; active means well fitted curve in the direction sought with a large enough effect; an effect the other way counts as inactive or inconclusive; further: potency means the concentration at half of the fitted maximal effect; nearly all actives have a fitted effect of over 50% in size). The settings on record: recombinant CYP3A4, Luciferin-PPXE luminescence; series mostly up to 57.1 µM. The gist of the method:
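20 nM human CYP3A4 with 25 uM Luciferin-PPXE (at KM) in 200 mM KPO4, preincubated 10 min with compound; NADPH regeneration started a 60 min RT reaction. Luciferin detected by luminescence, normalized to 57 uM ketoconazole as full inhibition.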

Assay [10] shares this target. The experiment in a line: qHTS Assay for Activators of Cytochrome P450 3A4 (AID 885; active means well fitted curve in the direction sought with a large enough effect; an effect the other way counts as inactive or inconclusive; further: nearly all actives have a fitted effect of over 65% in size). The settings on record: recombinant CYP3A4, Luciferin-PPXE luminescence, 60 min; series mostly up to 11.4 µM. The method in brief: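 Human CYP3A4 (20 nM) with Luciferin-PPXE at 25 uM (its KM) in 200 mM KPO4; 10 min compound preincubation, then NADPH regeneration and 60 min reaction at RT. Luciferin read by luminescence; normalized to 57 uM ketoconazole full inhibition.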

Assay [11] has as its target Cytochrome P450 2C19 (Homo sapiens) (UniProt P33261). Briefly: qHTS Assay for Inhibitors and Substrates of Cytochrome P450 2C19 (AID 899; active means well fitted curve in the direction sought with a large enough effect; an effect the other way counts as inactive or inconclusive; further: potency means the concentration at half of the fitted maximal effect; nearly all actives have a fitted effect of over 60% in size). The settings on record: recombinant CYP2C19, luciferin-H EGE luminescence; series mostly up to 11.4 µM. The method in brief:
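Luminescence readout of luciferin formed from 10uM Luciferin-H EGE (KM level) by 5 nM CYP2C19 in 50mM KPO4. 60 min NADPH-driven reaction at 37C after 10 min compound preincubation; data scaled to 57uM ketoconazole inhibition.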

In assay [12] the target is Cytochrome P450 2D6 (Homo sapiens) (UniProt P10635). The experiment in a line: qHTS Assay for Inhibitors and Substrates of Cytochrome P450 2D6 (AID 891; active means well fitted curve in the direction sought with a large enough effect; an effect the other way counts as inactive or inconclusive; further: potency means the concentration at half of the fitted maximal effect; nearly all actives have a fitted effect of over 60% in size). To be noted: recombinant CYP2D6, luciferin-ME EGE luminescence; series mostly up to 11.4 µM. The gist of the method:
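Human CYP2D6 (5 nM) with 30 uM Luciferin-ME EGE (at Km) in 100 mM KPO4, compound preincubated 10 min, then NADPH regeneration system for 60 min at room temperature. Luciferin read by luminescence; normalized to 1.43 uM quinidine.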

Unmarked numbers belong to inactive results. Inconclusive results are not listed. Active and inactive are the calls of the source. Unless noted, the call rests on the fitted dose curve; in most records, active means well fitted curve in either direction with a large enough effect (not every such curve was filed as active); inconclusive means small, poorly fitted or top-dose-only effect, or another doubt; inactive means flat fitted curve, though single readings scatter. Where only a bound is given, the exact number is not on record here.

Chain of Cytochrome P450 2D6 (Homo sapiens) (P10635 whole entry, looked up): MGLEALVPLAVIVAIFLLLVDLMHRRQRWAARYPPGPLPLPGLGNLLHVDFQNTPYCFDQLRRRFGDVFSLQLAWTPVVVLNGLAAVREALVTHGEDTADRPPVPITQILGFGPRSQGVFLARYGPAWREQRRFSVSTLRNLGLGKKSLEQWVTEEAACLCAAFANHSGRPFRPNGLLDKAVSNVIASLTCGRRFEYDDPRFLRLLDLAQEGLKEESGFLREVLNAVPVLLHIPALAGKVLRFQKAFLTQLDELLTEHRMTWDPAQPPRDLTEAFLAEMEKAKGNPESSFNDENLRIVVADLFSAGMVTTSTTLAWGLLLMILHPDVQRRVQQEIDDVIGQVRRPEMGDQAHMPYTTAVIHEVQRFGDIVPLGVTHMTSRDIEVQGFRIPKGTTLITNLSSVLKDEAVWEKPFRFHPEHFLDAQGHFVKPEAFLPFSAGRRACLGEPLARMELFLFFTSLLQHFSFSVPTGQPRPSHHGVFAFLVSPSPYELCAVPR
Chain of Cytochrome P450 3A4 (Homo sapiens) (P08684 whole entry, looked up): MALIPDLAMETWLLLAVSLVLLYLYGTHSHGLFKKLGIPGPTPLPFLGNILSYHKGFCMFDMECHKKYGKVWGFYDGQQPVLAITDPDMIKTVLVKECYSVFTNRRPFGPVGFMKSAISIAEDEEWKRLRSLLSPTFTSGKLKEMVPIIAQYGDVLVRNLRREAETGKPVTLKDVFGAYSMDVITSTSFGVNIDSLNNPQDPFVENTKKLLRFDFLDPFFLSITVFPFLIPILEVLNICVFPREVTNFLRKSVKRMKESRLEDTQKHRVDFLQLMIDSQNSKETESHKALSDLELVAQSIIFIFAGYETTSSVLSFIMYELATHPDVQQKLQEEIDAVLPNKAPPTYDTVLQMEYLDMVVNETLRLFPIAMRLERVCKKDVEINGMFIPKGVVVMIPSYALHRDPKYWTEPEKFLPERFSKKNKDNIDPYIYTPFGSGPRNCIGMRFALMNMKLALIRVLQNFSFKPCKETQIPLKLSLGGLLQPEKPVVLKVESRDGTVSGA
Chain of Cytochrome P450 2C19 (Homo sapiens) (P33261 whole entry, looked up): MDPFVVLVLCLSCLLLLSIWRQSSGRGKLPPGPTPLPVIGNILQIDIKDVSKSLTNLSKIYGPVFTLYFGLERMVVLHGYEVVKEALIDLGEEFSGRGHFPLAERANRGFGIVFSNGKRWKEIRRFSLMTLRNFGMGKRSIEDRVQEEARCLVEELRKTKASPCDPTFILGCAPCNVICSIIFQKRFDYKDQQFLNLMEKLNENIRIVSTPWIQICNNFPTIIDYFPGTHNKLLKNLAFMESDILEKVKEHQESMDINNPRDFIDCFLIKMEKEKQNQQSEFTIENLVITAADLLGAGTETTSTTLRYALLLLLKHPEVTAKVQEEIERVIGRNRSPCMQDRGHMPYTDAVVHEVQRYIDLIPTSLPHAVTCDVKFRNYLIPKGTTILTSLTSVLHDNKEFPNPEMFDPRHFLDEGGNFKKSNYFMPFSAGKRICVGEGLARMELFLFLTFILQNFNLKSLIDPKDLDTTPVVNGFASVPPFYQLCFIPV
Chain of Cytochrome P450 1A2 (Homo sapiens) (P05177 whole entry, looked up): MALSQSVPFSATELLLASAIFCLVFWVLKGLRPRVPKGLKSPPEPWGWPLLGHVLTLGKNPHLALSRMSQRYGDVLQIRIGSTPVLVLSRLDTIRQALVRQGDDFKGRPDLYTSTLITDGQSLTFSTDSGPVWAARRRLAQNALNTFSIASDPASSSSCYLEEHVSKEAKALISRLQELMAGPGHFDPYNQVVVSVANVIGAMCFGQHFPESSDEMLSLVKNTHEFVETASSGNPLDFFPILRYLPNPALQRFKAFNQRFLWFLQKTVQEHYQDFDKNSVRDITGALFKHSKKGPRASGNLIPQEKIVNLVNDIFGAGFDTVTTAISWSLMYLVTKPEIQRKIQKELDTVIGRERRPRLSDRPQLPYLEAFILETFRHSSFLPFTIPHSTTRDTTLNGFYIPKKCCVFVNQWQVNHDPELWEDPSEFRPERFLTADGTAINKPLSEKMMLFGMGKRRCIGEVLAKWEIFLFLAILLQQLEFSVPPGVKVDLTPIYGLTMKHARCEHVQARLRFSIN
Chain of Glucocorticoid receptor (Homo sapiens) (P04150 whole entry, looked up): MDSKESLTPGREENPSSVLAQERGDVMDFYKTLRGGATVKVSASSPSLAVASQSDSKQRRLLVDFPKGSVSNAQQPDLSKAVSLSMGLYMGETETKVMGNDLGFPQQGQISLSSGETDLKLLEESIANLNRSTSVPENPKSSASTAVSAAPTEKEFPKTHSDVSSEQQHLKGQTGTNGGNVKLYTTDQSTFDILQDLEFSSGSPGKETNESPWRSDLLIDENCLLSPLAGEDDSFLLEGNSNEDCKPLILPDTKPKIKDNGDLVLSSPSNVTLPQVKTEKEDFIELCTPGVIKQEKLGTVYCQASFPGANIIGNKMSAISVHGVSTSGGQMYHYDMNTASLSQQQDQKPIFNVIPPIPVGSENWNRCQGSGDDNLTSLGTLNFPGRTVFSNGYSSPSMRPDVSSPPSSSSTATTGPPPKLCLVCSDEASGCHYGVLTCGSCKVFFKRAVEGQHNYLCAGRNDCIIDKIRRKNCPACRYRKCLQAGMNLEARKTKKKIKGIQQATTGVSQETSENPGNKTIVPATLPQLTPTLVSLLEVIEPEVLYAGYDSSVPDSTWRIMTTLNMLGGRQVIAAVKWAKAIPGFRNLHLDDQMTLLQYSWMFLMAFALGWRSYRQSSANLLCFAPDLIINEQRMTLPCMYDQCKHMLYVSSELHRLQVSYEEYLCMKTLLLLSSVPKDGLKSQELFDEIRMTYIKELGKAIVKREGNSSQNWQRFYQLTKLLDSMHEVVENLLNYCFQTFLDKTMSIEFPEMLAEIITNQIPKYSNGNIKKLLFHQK
Chain of Lysosomal acid glucosylceramidase (Homo sapiens) (P04062 whole entry, looked up): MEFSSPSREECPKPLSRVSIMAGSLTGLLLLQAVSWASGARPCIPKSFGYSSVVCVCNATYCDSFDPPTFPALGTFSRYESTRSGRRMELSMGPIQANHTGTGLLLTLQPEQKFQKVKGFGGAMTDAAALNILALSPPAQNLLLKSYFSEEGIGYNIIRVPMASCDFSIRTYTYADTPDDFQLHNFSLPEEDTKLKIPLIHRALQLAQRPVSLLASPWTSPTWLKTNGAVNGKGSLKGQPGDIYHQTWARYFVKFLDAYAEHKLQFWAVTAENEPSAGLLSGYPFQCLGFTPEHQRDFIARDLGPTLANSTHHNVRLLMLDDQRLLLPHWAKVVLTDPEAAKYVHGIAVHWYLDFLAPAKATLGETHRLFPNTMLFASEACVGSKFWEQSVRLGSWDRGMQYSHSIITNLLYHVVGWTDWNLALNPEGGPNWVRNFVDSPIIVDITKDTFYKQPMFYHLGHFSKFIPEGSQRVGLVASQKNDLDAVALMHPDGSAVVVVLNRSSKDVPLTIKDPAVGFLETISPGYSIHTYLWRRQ

Consider `Cc1ccc(C2=Nc3ccccc3S[C@@H](c3cccc([N+](=O)[O-])c3)C2)cc1`, for which the Potency is more than 11.4 µM in assay [1]; 2 µM (active) in assay [3]; more than 46 µM in [5]; more than 9.22 µM in assay [6]; 3.98 µM (active) in [9]; 3.98 µM (active) in assay [11]. The activity change, negative = inhibition in assay [2] is -7.9%. The activity, negative = inhibition in assay [4] is -8.15%. In addition, the Potency entry in assay [7], in assay [8] and in [10] was “inactive” each time.

Take `COc1ccccc1-c1ccc2ncnc(NCc3cccnc3)c2c1`: the Potency was more than 11.4 µM in assay [1]; 0.794 µM (active) in assay [3]; more than 46 µM in [5]; more than 46 µM in assay [6]; 0.631 µM (active) in assay [9]; 7.94 µM (active) in assay [12]. Besides, in assay [11], the Potency is 0.0079 µM (active). Moreover, the activity change, negative = inhibition in [2] was -18.5%. Also, in assay [4], the activity, negative = inhibition was -19.8%. Further, the Potency result in assay [7], in assay [8] and in [10] was “inactive” in each case.

Turning to `Cc1ccc(C(=N)c2ccccc2Cc2cccc3ccccc23)c2ccccc12`, the Potency in assay [1] is more than 11.4 µM; in assay [3], 1 µM (active); in assay [5], more than 46 µM; in [6], more than 9.22 µM; in [9] it was 3.98 µM (active); in assay [11], 1.26 µM (active). In [2], the activity change, negative = inhibition is -3.34%. The activity, negative = inhibition in [4] is 13.8%. The Potency result in [7], in [8] and in [10] was “inactive” each time.

In the case of `N[C@@H](CC1=CS(=O)(=O)c2ccc(Cl)cc21)C(=O)O`, the Potency was more than 11.4 µM in assay [1], 0.398 µM (active) in [3], more than 46 µM in assay [5] and more than 9.22 µM in assay [6]. Further, the activity change, negative = inhibition in assay [2] was -5.74%. Also, the activity, negative = inhibition in assay [4] was -1.77%. Moreover, the Potency entry in [7], in assay [8] and in [10] was “inactive” throughout.

Regarding `Cc1ccc(N[C@H](c2ccccc2)c2ccc3cccnc3c2O)cc1`, the Potency in [1] was more than 11.4 µM; in assay [5], more than 46 µM; in assay [6], more than 9.22 µM. For the same compound, the activity change, negative = inhibition is -6.67% in [2] and -24.5% [at 2.29 µM] in [3]. Also, the activity, negative = inhibition in assay [4] is 3.71%. The Potency result in assay [7], in assay [8] and in assay [10] was “inactive” each time.

Consider `Oc1c([C@H](Nc2ccccn2)c2ccccc2)ccc2cccnc12`, for which the Potency in assay [1] was more than 11.4 µM; in assay [5] it was more than 46 µM; in assay [6], more than 9.22 µM; in [12], 0.316 µM (active). Further, the values for the activity change, negative = inhibition in assay [2] and in assay [3] were -3.08% and -21.9% [at 2.29 µM], respectively. In addition, the activity, negative = inhibition in [4] was 15.1%. The Potency result in [7] and in assay [8] was “inactive” each time.

On to `CN(C)CC(C)(C)CN1c2ccccc2Sc2ccccc21`, for which the Potency is more than 11.4 µM in assay [1], more than 46 µM in [5], more than 9.22 µM in assay [6] and 0.199 µM (active) in assay [12]. In addition, the activity change, negative = inhibition in assay [2] was 24%. The Potency result in assay [3], in assay [7], in assay [8] and in assay [10] was “inactive” in each case. For the same compound, in [4], the activity, negative = inhibition is 0.898%.

As for `N=c1sc2ccccc2n1CCS` (tested in a mixture with another compound), the Potency in assay [1] is 4.5 µM (active); in assay [3], 1 µM (active); in assay [5] it was more than 46 µM; in assay [6], more than 9.22 µM; in assay [12] it was 0.316 µM (active); in [11] it was 1.58 µM (active). The activity change, negative = inhibition in assay [2] is 6.12%. In assay [4], the activity, negative = inhibition was -20%. Moreover, the Potency result in [7], in assay [8] and in [10] was “inactive” each time.

In the case of `CN(Cc1cccc2ccccc12)Cc1cccc2ccccc12`, the Potency in assay [1] is more than 11.4 µM; in assay [3] it was 3.16 µM (active); in assay [5] it was more than 46 µM; in assay [6], more than 9.22 µM; in [12], 0.398 µM (active); in [11], 1.58 µM (active). Moreover, the activity change, negative = inhibition in [2] was 6.28%. For the same compound, the activity, negative = inhibition in assay [4] is -2.17%. In addition, the Potency result in [7] and in assay [8] was “inactive” in each case.

For `Cc1ccccc1C(=N)c1ccccc1Cc1cccc2ccccc12`, the Potency in assay [1] is more than 11.4 µM; in [5] it was more than 46 µM; in assay [6], more than 9.22 µM. Moreover, the values for the activity change, negative = inhibition in [2] and in [3] were 5.2% and -17.7% [at 2.29 µM], respectively. Besides, the activity, negative = inhibition in assay [4] was 9.25%. The Potency entry in assay [7], in assay [8] and in [10] was “inactive” throughout.

On to `c1ccc2c[n+](Cc3ccnc4ccccc34)ccc2c1`, for which the Potency in [1] is 8.58 µM (active); in assay [5] it was more than 46 µM; in assay [6], more than 9.22 µM; in [12], 3.16 µM (active). For the same compound, the activity change, negative = inhibition was 12.4% in assay [2] and -21.8% [at 2.29 µM] in assay [3]. Besides, in assay [4], the activity, negative = inhibition was -6.6%. In addition, the Potency entry in assay [7], in [8] and in assay [10] was “inactive” each time.

On to `CO[C@@H]1/C=C\O[C@@]2(C)Oc3c(C)c(O)c4c(c3C2=O)C(=N[C@H]2CC[C@H](O)O[C@@H]2C)C=C(NC(=O)/C(C)=C\C(=O)[C@@H]2C[C@@H]2[C@@H](O)[C@H](C)[C@@H](O)[C@H](C)[C@H](OC(C)=O)[C@@H]1C)C4=O`, for which the Potency in assay [1] is more than 11.4 µM; in assay [5], more than 46 µM; in [6] it was more than 9.22 µM; in assay [9] it was 1.26 µM (active); in [11] it was 2.51 µM (active). In addition, the activity change, negative = inhibition in assay [2] was 26.3%. Moreover, the Potency entry in [3], in assay [7], in [8] and in assay [10] was “inactive” in each case. Besides, in assay [4], the activity, negative = inhibition is -2.6%.

Consider `Clc1ccc2c(NCCNC3CCCCC3)ccnc2c1`, for which the Potency in [1] was more than 11.4 µM; in [5], more than 46 µM; in assay [6] it was more than 9.22 µM; in assay [12] it was 3.16 µM (active). In addition, the activity change, negative = inhibition in assay [2] is 5.59%; in [3], -10.2% [at 2.29 µM]. For the same compound, the activity, negative = inhibition in assay [4] is 3.49%. For the same compound, the Potency result in assay [7] and in [8] was “inactive” each time.

Regarding `O=C(c1ccccc1)[C@H](Nc1ccc2ccccc2c1)c1ccccc1`, the Potency in [1] is more than 11.4 µM; in assay [3] it was 0.794 µM (active); in [5], more than 46 µM; in assay [6], more than 9.22 µM; in assay [9], 3.16 µM (active). Moreover, the activity change, negative = inhibition in [2] is 23.6%. Besides, in assay [4], the activity, negative = inhibition was -0.0129%. Further, the Potency entry in assay [7], in [8] and in [10] was “inactive” each time.
